Results from the supplement of paper PMC10127200.

How the values were obtained:
Test in all cases: Euclidean distance of Cell Painting phenotypic profile (signed KS, 77 features) to DMSO centroid (dimensionless distance); 5 or 10 uM (library dependent); higher = stronger phenotypic change vs DMSO (phenoactivity)
Settings in all cases: 48 h
[1] = tested on: 786-O
In short: (§1)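 Phenoactivity is computed as Euclidean distance to the median vehicle profile. The profiles, drawn from 77 Harmony features scored as signed Kolmogorov-Smirnov statistics versus same-plate vehicle wells, were corrected for plate position, correlation-weighted and replicate-averaged at the top dose. Stained cells were imaged confocally at 20X (9 fields/well) after 48 h with library compounds at 10 or 5 uM, 0.1% DMSO final, in five cancer lines and a healthy fibroblast line.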

[2] = tested on: A549
In short: as §1

[3] = tested on: DU145
In short: as §1

[4] = tested on: FB
In short: as §1

[5] = tested on: HEPG2
In short: as §1

[6] = tested on: OVCAR4
In short: as §1

Structure (SMILES)	Euclidean distance [1]	Euclidean distance [2]	Euclidean distance [3]	Euclidean distance [4]	Euclidean distance [5]	Euclidean distance [6]
Cc1cn([C@H]2C=C[C@@H](CO)O2)c(=O)[nH]c1=O [Stavudine (d4T)]	1.64	1.46	0.564	0.969	0.716	1.06
OCc1ccc(-c2ccc(-c3ccc(CO)s3)o2)s1	2.79	2.26	1.44	2.66	4.78	5.04
C[C@@H]1CC(=O)NN=C1c1ccc(NN=C(C#N)C#N)cc1 [Levosimendan]	1.83	0.486	1.3	1.44	0.487	0.625
CN1C(=O)C(Cc2c[nH]c3ccccc23)NC1=S (centres undefined) [Necrostatin-1]	1.05	1.61	1.1	0.994	0.953	1.55
O=C(Nc1cccnn1)N1CCC(=Cc2cccc(Oc3ccc(C(F)(F)F)cn3)c2)CC1	1.52	1.02	1.2	0.799	1.66	1.21
CN(NC(=O)CC(=O)NN(C)C(=S)c1ccccc1)C(=S)c1ccccc1 [Elesclomol (STA-4783)]	5.12	5.4	4.86	6.42	1.29	6.01
O=C1CCc2cc(OCCCCc3nnnn3C3CCCCC3)ccc2N1 [Cilostazol]	1.11	0.94	1.56	1.21	0.849	1.26
CNC(=O)c1ccc(-c2cnc3ncc(Cc4ccc5ncccc5c4)n3n2)cc1F	1.36	0.853	0.871	0.899	0.745	0.726
COCC1=C(C(=O)OC(C)OC(=O)OC(C)C)N2C(=O)[C@@H](NC(=O)/C(=N\OC)c3csc(N)n3)[C@H]2SC1 (some centres undefined) [Cefpodoxime proxetil]	1.25	0.683	0.813	1.04	0.687	0.958
CN(C)N(C)C(=O)[C@@]1(Cc2ccccc2)CCCN(C(=O)[C@@H](Cc2c[nH]c3ccccc23)NC(=O)C(C)(C)N)C1 [Anamorelin]	1.33	0.796	0.841	1.59	0.82	0.802
O=C(O)Cc1cccc(OCCCN(Cc2cccc(C(F)(F)F)c2Cl)CC(c2ccccc2)c2ccccc2)c1	1.18	0.78	0.825	1.32	0.721	0.79
O=C(Nc1ncc([N+](=O)[O-])s1)c1ccccc1O [Tizoxanide]	2.03	1.85	2.61	2.81	2.81	1.81
CN(C)CCOC(c1ccccc1)c1ccccc1.Cn1c(=O)c2[nH]c(Cl)nc2n(C)c1=O [Dimenhydrinate]	0.947	1	1.72	1.28	0.581	0.863
CCCN1CCCC[C@H]1C(=O)Nc1c(C)cccc1C [Ropivacaine Mesilate]	0.655	0.72	1.14	0.717	0.914	0.946
